Screening results from PubChem.
12-LOX inh – ALOX12 (human) lipoxygenase inhibition; P18054; purified 12hLO, xylenol orange hydroperoxide absorbance; Potency, µM (top dose mostly 108 µM), for the others: at the highest dose activity change, negative = inhibition, usual class: inhibitors; 580,000 compounds, 1.1% hits; further: potency means the concentration at half of the fitted maximal effect
Target sequence (P18054 whole entry, looked up): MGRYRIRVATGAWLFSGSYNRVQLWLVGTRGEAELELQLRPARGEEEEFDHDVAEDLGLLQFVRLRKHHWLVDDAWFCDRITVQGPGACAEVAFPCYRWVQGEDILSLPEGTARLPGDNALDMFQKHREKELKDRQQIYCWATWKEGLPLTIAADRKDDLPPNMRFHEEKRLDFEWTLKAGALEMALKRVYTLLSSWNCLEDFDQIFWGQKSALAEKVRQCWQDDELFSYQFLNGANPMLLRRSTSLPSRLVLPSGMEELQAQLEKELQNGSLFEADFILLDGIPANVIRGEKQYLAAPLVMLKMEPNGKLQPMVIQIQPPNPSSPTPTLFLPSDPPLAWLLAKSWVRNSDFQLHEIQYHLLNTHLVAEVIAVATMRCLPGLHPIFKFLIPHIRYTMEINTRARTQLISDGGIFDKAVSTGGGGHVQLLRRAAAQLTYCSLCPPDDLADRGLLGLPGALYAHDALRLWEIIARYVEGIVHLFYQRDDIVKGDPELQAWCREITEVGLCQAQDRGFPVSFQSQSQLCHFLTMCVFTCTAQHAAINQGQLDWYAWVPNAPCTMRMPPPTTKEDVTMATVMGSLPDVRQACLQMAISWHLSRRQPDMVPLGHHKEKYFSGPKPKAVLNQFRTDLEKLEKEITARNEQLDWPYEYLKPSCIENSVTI
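Purified human 12hLO at 150 nM in 25 mM Hepes, 0.01% Triton X-100, pH 7.0, preincubated 15 min at room temperature with compound. Reaction started with 40 uM arachidonic acid, 30 min at room temperature. Hydroperoxide measured by Fe-xylenol orange, 573/405 nm absorbance ratio.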
HT1080-NT tox – kills 2HG-producing HT-1080-NT fibrosarcoma cells; HT-1080-NT fibrosarcoma viability, CellTiter-Glo ATP luminescence, 48 h; Potency, µM (series often up to 46.1 µM), without a hit: at the highest dose activity, negative = less viability, actives largely listed as cytotoxic; 360,000 compounds, 1.6% hits;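 further: NT is the 2HG producing partner of a matched IDH1 knockdown line; potency means the concentration at half of the fitted maximal effect; 0% = DMSO-treated cells and -100% = media-only wells without cells; nearly all actives have a fitted effect of over 55% in size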
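A 48-hour cytotoxicity screen used HT-1080-NT cells plated 2 hours before compound delivery. ATP-based CellTiter-Glo luminescence measured viability, normalized to DMSO and no-cell controls.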
HT1080 IDH1KD tx – kills HT-1080 cells with IDH1 knockdown. HT-1080 IDH1 knockdown viability, ATP luminescence, 48 h. Potency, µM (top dose mostly 46.1 µM), without a hit: at the highest dose activity, negative = toxicity, hits mostly cytotoxic. 360,000 compounds, 2% hits;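 further: potency means the concentration at half of the fitted maximal effect; 0% = DMSO wells and -100% = cell-free medium wells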
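HT-1080-IDH1KD cells (IDH1 knocked down), 750/well in RPMI with 5% FBS, treated with compound 48 h at 37 degrees C. Viability by CellTiter-Glo luminescence, normalised to DMSO and no-cell wells; concentration-response curves classed.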
TDP1 cell CPT – growth inhibition of DT40 Tdp1-/-;hTDP1 cells with camptothecin (screen for TDP1 inhibitors) | chicken DT40 Tdp1-/-;hTDP1 cells + 20 nM CPT, ATP luminescence, 48 h | Potency, µM (top dose mostly 46.2 µM), for inactives: top-dose activity change, negative = growth inhibition, usual class: inhibitors | 420,000 compounds, 12% hits; further: potency means the concentration at half of the fitted maximal effect; nearly all actives have a fitted effect of over 55% in size
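Cell growth measured by CellTiter-Glo luminescence after a minimum 48 h, 37 C compound exposure with 20 nM CPT in Tdp1-knockout DT40 cells stably expressing hTDP1, seeded 400/well; qHTS titration format.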
IL-1B inflam inh – inhibitors of inflammasome signaling (IL-1 beta secretion); THP-1 LPS/ATP IL-1B secretion, AlphaLISA, 16 h; stronger effect = lower value; activity change, % at 57.5 µM; 360,000 compounds, 4.7% hits; in the data active means activity change below about -50%; inconclusive means mostly about -30% to -49%
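Secreted IL-1B measured by AlphaLISA bead assay after 16 h compound exposure of THP-1 cells; compounds (final up to 57.5 uM) added 1 h before LPS (250 ng/mL) and ATP (1.25 mM) stimulation; lower signal means less secretion.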
DT40 TDP1 no CPT – qHTS for Inhibitors of human tyrosyl-DNA phosphodiesterase 1 (TDP1): qHTS in cells in absence of CPT. DT40 Tdp1-/- hTDP1 cells, no CPT, ATP luminescence, 48 h. Potency, µM (series often up to 46.2 µM), inactives show at the top dose activity change, negative = growth inhibition, hits mostly inhibitors. 420,000 compounds, 15% hits. AID 686978, 2013; further: potency means the concentration at half of the fitted maximal effect; nearly all actives have a fitted effect of over 55% in size
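Chicken DT40 Tdp1-/- cells complemented with human TDP1, screened without camptothecin (DMSO vehicle only), 400 cells/well. Compounds pin-transferred, cells incubated at 37 °C for at least 48 hr. Growth read as ATP-dependent luminescence (CellTiter-Glo, 30 min at RT).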
Numbers without * were called inactive; ? = inconclusive; / = no result given; [ ] = remark or other dose. Only a selection was taken, and hits are over-represented in it overall. Unless noted, the call rests on the fitted dose curve; in most records, active means well fitted curve in the direction sought with a large enough effect; inconclusive means small, poorly fitted or top-dose-only effect, or another doubt; inactive means no such curve, though single readings can be large; an effect the other way counts as inactive or inconclusive. Unless noted, on the % scale 0 is the no-effect control and ±100 the full control effect.

SMILES | 12-LOX inh | HT1080-NT tox | HT1080 IDH1KD tx | TDP1 cell CPT | IL-1B inflam inh | DT40 TDP1 no CPT
C#CCn1cc(CNC[C@H]2O[C@@H](n3cnc4c(=O)[nH]c(N)nc43)[C@H](O)[C@@H]2O)c2ccccc21 | 7.2% | 15.9% | 16.0% | 7.3% | 11.0 | 34.2%
Cc1ncoc1C(=O)NC1CCc2nn(CC3CC3)c(=O)n2CC1 (stereo not given) | 43.7% | / | / | / | / | /
Cn1cccc1CC(=O)N/N=C/c1cc([N+](=O)[O-])ccc1Cl | ? | 11.8% | 21.1% | 16.3% | 9.1 | -8.9%
O=[N+]([O-])c1cc(C=Nc2ccc3ccccc3c2)ccc1Br | -17.9% | -4.1% | -25.9% | 2.59µM* | -4.3 | 2.91µM*
CCOC(=O)C(=Cc1cc(=O)c(OC)co1)C(=O)OCC | -6.9% | 11.6µM* | 18.4µM* | 1.3µM* | -97.0* | 0.731µM*
CCn1nc(C)cc1C(=O)N1CCCC(C(=O)c2ccc(Oc3ccccc3)cc2)C1 (stereo not given) | -8.1% | -3.7% | 0.6% | ? | -4.8 | ?
COCCOCc1nc(C2CCN(C(=O)NCc3ccccc3)CC2)no1 | 42.0% | / | / | / | / | /
Cc1cc(S(=O)(=O)N2CCCC(Cn3cnc4cccnc43)C2)ccc1Cl (stereo not given) | 57.4% | / | / | / | / | /
C[C@H](CO)N1C[C@H](C)[C@@H](CN(C)S(=O)(=O)c2ccc(F)cc2)Oc2ccc(NC(=O)C3CCCCC3)cc2C1=O | -11.1% | -0.2% | 4.3% | ? | -23.0 | 16.4µM*
Cc1cc(C)cc(-n2cccc2/C=C2/C(=N)N3C(=NC2=O)SN=C3S(C)(=O)=O)c1 | ? | 18.4µM* | -16.8% | 0.5% | 27.7 | -4.8%
COc1ccc(C(=O)N2CCN(c3ccc([N+](=O)[O-])c(NCCc4ccc(OC)c(OC)c4)c3)CC2)cc1 | -15.6% | 1.16µM* | ? | 4.11µM* | ? | 2.59µM*
c1coc(-c2nc3ccccc3nc2-c2ccco2)c1 | 50.1µM* | -20.5% | ? | 18.4µM* | ? | ?
CC(=O)Nc1ccc(NC(=S)NC(=O)c2ccc([N+](=O)[O-])cc2)cc1 | -6.1% | -1.3% | -4.6% | -9.0% | 8.5 | -6.5%
CC(=O)Nc1cc(C)c(O)c(-c2nc3cc(C)ccc3o2)c1 | 14.1% | / | / | / | / | /
COC(=O)c1[nH]c2ccc(Br)cc2c1NC(=O)C(C)N1CCN(C2CCCCC2)CC1 (stereo not given) | -13.7% | ? | 20.6µM* | 5.17µM* | -81.8* | 16.4µM*
Cc1ccc2nc(Nc3ccc(C)c(F)c3)c3nncn3c2c1 | 0.5% | / | / | 18.4µM* | / | 14.6µM*
Cc1[nH]c2ccc(C(=O)N3CCN(c4cccc(Cl)c4)CC3)cc2c1C | -17.8% | ? | 7.31µM* | 6.51µM* | 0.0 | 6.51µM*
CCC(C)S(=O)(=O)c1oc(-c2ccc(F)cc2)nc1S(=O)(=O)c1ccc(F)cc1 (stereo not given) | -13.6% | / | / | 0.581µM* | / | 1.03µM*
O=C(c1cnsn1)N1CCOc2ccc(CN3CCOCC3)cc2C1 | 6.1% | / | / | 12.5%[9.04 µM] | / | -13.0%
CCCCOc1ccc(C(=O)N2CCCCC2CCN2CCOCC2)cc1 (stereo not given) | -27.9% | / | / | ? | / | ?
CNC[C@@H](CC1CCCCC1)NC[C@H](CC(C)C)NCCc1cccc(C(F)(F)F)c1 | -29.3% | 23.1µM* | ? | 5.17µM* | -111.1* | 5.17µM*
COc1cccc(NC(=O)CCN2CCN(c3ccccc3)CC2)c1 | 8.5% | / | / | ? | / | 10.3µM*
C(=N\NC(=Nc1ccccc1)c1ccccn1)/c1ccccn1 | 168.5% | -10.5% | -14.0% | 10.3µM* | 30.0 | 10.3µM*
COc1cc2ncnc(NCc3ccc(Cl)cc3)c2cc1OC | -20.0% | 0.7% | -0.8% | ? | -2.6 | ?
Cc1cc(C)c2oc(C(=O)Nc3cccc(Cl)c3)cc(=O)c2c1 | -6.4% | / | / | / | / | /
SMILES | 12-LOX inh | HT1080-NT tox | HT1080 IDH1KD tx | TDP1 cell CPT | IL-1B inflam inh | DT40 TDP1 no CPT
CCCn1nc(C(=O)NC(c2ccc3c(c2)OCCO3)C(C)C)c2ccccc2c1=O (stereo not given) | -42.9% | / | / | / | / | /
CC(NC(=O)c1c(F)cccc1Cl)c1ccc(-n2ccnc2)cc1 (stereo not given) | -2.3% | 4.0% | 8.9% | 3.5% | 10.7 | 10.4%
Cc1ccccc1C(=O)N1CCC(C(=O)Nc2ccc(C)c(S(=O)(=O)N3CCCCC3)c2)CC1 | 16.5% | -1.4% | -10.2% | 13µM* | -26.0 | 5.8µM*
CCc1ccc(C(CNC(=O)c2n[nH]c(=O)c3ccccc23)N(C)C)cc1 (stereo not given) | -5.1% | / | / | / | / | /
O=C(C[n+]1ccccc1)Nc1ccccc1[N+](=O)[O-] | 0.0% | -0.1% | -3.6% | 6.3% | 13.5 | -0.9%
O=C(CSc1cccc[n+]1[O-])Nc1ccccc1C(F)(F)F | -24.7% | 3.0% | 10.5% | -6.2% | 6.2 | -6.3%
COc1ccccc1-c1nnc(C2CCN(C(=O)c3cccc(Cl)c3)CC2)o1 | 2.1% | / | / | ? | / | 16.4µM*
Cc1cc(C)n2nc(SCC(=O)c3cc(C)n(-c4cc(C)on4)c3C)nc2n1 | -25.2% | ? | -6.3% | 10.3µM* | -4.8 | 10.3µM*
Cc1cc(C)c2cccnc2c1O | / | / | / | 1.26µM* | / | 1.12µM*
CCOC1(OCC)C(c2ccc(Cl)cc2)C(C#N)(C#N)C1(OCC)OCC (stereo not given) | -24.8% | ? | ? | ? | -57.3* | 18.4µM*
Cc1ccc(S(=O)(=O)N2CC(=O)Nc3ccccc32)c(C)c1NS(C)(=O)=O | 0.8% | 11.6% | -0.5% | ? | 13.5 | -1.4%
